The campaign covered roughly 5,500 compounds. About 2,000 (36%) were called active. Roughly 18% stayed inconclusive and do not appear here. Cut-off read from the data, not from the text of the source: active = normalized growth mostly below about 0.91 (no sharp cut-off); inconclusive = no clear call, values can overlap the other calls; inactive = mostly above about 0.92. The list shows a part of the results.
Assay: chemical genetic growth profiling, strain panel (AID 1159580);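 note: tested at 20 µM; growth read once vehicle control cultures reached saturation at 30 °C; 1 = growth at the plate median or of vehicle wells; lower values mean less growth of the strain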
Settings: S. cerevisiae deletion strains, growth OD
[1] = locus YAL013W, strain DEP1, stronger effect = lower value
[2] = locus YDR150W, strain NUM1, stronger effect = lower value
[3] = locus YGR078C, strain PAC10, stronger effect = lower value
[4] = locus YJR075W, strain HOC1, stronger effect = lower value
[5] = locus YMR307W, strain GAS1, stronger effect = lower value
[6] = locus YPL055C, strain LGE1, stronger effect = lower value

Measured: normalized growth

COc1cc2c(CCNC(C)=O)c[nH]c2cc1O
inactive: [1] 1.02 | locus YAL040C, strain CLN3, stronger effect = lower value 1.01 | locus YCL061C, strain MRC1 (second series), stronger effect = lower value 1.01 | [2] 1.01 | locus YDR363W, strain ESC2, stronger effect = lower value 1.02 | locus YER002W, strain NOP16, stronger effect = lower value 1.02 | [3] 1 | [4] 1.02 | [5] 1 | locus YNL128W, strain TEP1, stronger effect = lower value 1.02 | locus YNL175C, strain NOP13, stronger effect = lower value 0.998 | locus YNL197C, strain WHI3, stronger effect = lower value 1.02 | locus YNL224C, strain SQS1, stronger effect = lower value 0.996 | locus YOR083W, strain WHI5 (second series), stronger effect = lower value 1 | [6] 1.02

CC(=O)NC(CCC(=O)O)C(=O)O (stereo not drawn)
active: locus YHR087W, strain rtc3, stronger effect = lower value 1.13 [resistant]
inactive: [1] 0.985 | locus YBR229C, strain ROT2, stronger effect = lower value 0.966 | locus YCL061C, strain MRC1, stronger effect = lower value 0.984 | locus YDL101C, strain DUN1, stronger effect = lower value 0.96 | [2] 0.974 | locus YEL061C, strain CIN8, stronger effect = lower value 0.975 | [3] 0.983 | locus YHR030C, strain SLT2, stronger effect = lower value 0.973 | locus YJR043C, strain POL32, stronger effect = lower value 0.976 | [4] 0.99 | locus YKL190W, strain CNB1, stronger effect = lower value 0.99 | locus YLR039C, strain RIC1, stronger effect = lower value 0.978 | locus YLR058C, strain SHM2 (second series), stronger effect = lower value 0.981 | locus YLR085C, strain ARP6, stronger effect = lower value 0.975 | locus YLR262C, strain YPT6, stronger effect = lower value 1.01 | locus YML094W, strain GIM5, stronger effect = lower value 0.981 | locus YMR219W, strain ESC1, stronger effect = lower value 0.975 | locus YMR263W, strain SAP30, stronger effect = lower value 0.987 | [5] 1.1 | locus YNL153C, strain GIM3, stronger effect = lower value 0.978 | locus YNL298W, strain CLA4 (second series), stronger effect = lower value 0.984 | locus YNL322C, strain KRE1, stronger effect = lower value 0.984 | locus YNR030W, strain Alg12, stronger effect = lower value 1.02 | locus YOL006C, strain TOP1, stronger effect = lower value 0.964 | [6] 1.03 | locus YPL241C, strain CIN2, stronger effect = lower value 0.973 | locus YPR135W, strain CTF4, stronger effect = lower value 0.969

From PubChem BioAssay AID1159580 (chemical genetic matrix, 2015)
